According to PubChem BioAssay (NCATS):
Records with an inconclusive call do not appear. Entries that show only a call come without a potency. Active and inactive are the calls of the source. The call rests on the fitted dose curve; in most records, active means well fitted inhibition curve with a large enough effect; inconclusive means small, poorly fitted or top-dose-only effect; inactive means flat fitted curve, though single readings scatter.

Columns and labels:
Assay in all cases: qHTS profiling for inhibitors of Plasmodium falciparum proliferation (AID 504749); further: nearly all actives have a fitted effect of over 60% in size
Conditions in all cases: P. falciparum in erythrocytes, SYBR Green DNA, 72 h; series mostly up to 28.7 µM
CP269 = system: CP269
Summary of the method: (§1)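 P. falciparum-infected erythrocytes (0.3% parasitemia, 2.5% hematocrit final) were exposed to compounds for 72 h at 37 C in 5% CO2, then lysed with SYBR Green buffer overnight at room temperature; parasite DNA fluorescence was normalized to artemisinin and DMSO controls.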

CP286 = system: CP286
Summary of the method: as §1

CP297 = system: CP297
Summary of the method: as §1

CP305 = system: CP305
Summary of the method: as §1

CP315 = system: CP315
Summary of the method: as §1

CP325 = system: CP325
Summary of the method: as §1

CP329 = system: CP329
Summary of the method: as §1

DFO2036 = system: DFO2036
Summary of the method: as §1

DIV30 = system: DIV30
Summary of the method: as §1

ECU = system: ECU
Summary of the method: as §1

FAB9 = system: FAB9
Summary of the method: as §1

HB3 = system: HB3
Summary of the method: as §1

ICS = system: ICS
Summary of the method: as §1

JCK = system: JCK
Summary of the method: as §1

CP291 = system: CP291
Summary of the method: as §1

CP335 = system: CP335
Summary of the method: as §1

Dd2 = system: Dd2
Summary of the method: as §1

GB4 = system: GB4
Summary of the method: as §1

DIV14 = system: DIV14
Summary of the method: as §1

DIV17 = system: DIV17
Summary of the method: as §1
Potency means the concentration at half of the fitted maximal effect.

Row | SMILES | Potency (CP269) | Potency (CP286) | Potency (CP297) | Potency (CP305) | Potency (CP315) | Potency (CP325) | Potency (CP329) | Potency (DFO2036) | Potency (DIV30) | Potency (ECU) | outcome (FAB9) | Potency (HB3) | Potency (ICS) | outcome (JCK) | Potency (CP291) | Potency (CP335) | Potency (Dd2) | Potency (GB4) | Potency (DIV14) | Potency (DIV17)
1 | CN1CCN2c3ncccc3Cc3ccccc3C2C1 (centres undefined) | inactive | inactive | inactive | inactive | inactive | inactive | inactive | inactive | inactive | inactive | inactive | inactive | 11.2 µM (active) | inactive |  |  |  |  |  | 
2 | CC(C)CN(C[C@@H](O)[C@H](Cc1ccccc1)NC(=O)O[C@H]1CO[C@H]2OCC[C@H]21)S(=O)(=O)c1ccc(N)cc1 | inactive | inactive | inactive | inactive | inactive | inactive | inactive | inactive |  | inactive | inactive | inactive |  | inactive | inactive | inactive | inactive | inactive |  | 
3 | Cc1cc2nc3c(=O)[nH]c(=O)nc-3n(CC(O)C(O)C(O)CO)c2cc1C (centres undefined) | inactive | inactive | inactive | inactive | inactive | inactive | inactive | inactive | inactive | inactive | inactive | inactive | inactive | inactive | inactive | inactive | inactive |  |  | 
4 | N#CC(c1ccc(Cl)cc1)c1c(Cl)cc(-n2ncc(=O)[nH]c2=O)cc1Cl (centres undefined) | inactive | inactive | inactive | inactive | inactive | inactive | inactive | inactive | inactive | inactive | inactive | inactive |  | inactive | inactive | inactive | inactive | inactive |  | 
5 | Clc1ccc(COC(Cn2ccnc2)c2ccc(Cl)cc2Cl)c(Cl)c1 (centres undefined) |  |  | 4.05 µM (active) |  |  | 5.1 µM (active) |  | 3.16 µM (active) | 5.73 µM (active) | 1.26 µM (active) |  | 3.55 µM (active) | 1 µM (active) |  |  |  |  | 5.1 µM (active) | 2.28 µM (active) | 3.61 µM (active)
6 | Fc1ccc(C(c2ccc(F)cc2)N2CCN(CC=Cc3ccccc3)CC2)cc1 |  |  |  | 13.5 µM (active) |  |  |  |  | 16.9 µM (active) |  |  |  |  |  |  | 15.1 µM (active) |  | 16.9 µM (active) | 12 µM (active) | 13.5 µM (active)
7 | O=C1C(CCC(O)c2ccc(F)cc2)C(c2ccc(O)cc2)N1c1ccc(F)cc1 (centres undefined) | inactive | inactive | inactive | inactive | inactive | inactive | inactive | inactive | inactive | inactive | inactive | inactive | inactive | inactive | inactive | inactive | inactive | inactive | inactive | inactive
8 | CS(=O)(=O)c1ccc(C2=C(c3ccccc3)C(=O)OC2)cc1 | inactive | inactive | inactive | inactive | inactive | inactive | inactive | inactive | inactive | inactive | inactive | inactive | inactive | inactive | inactive | inactive | inactive | inactive | inactive | inactive
9 | CN1CC(=O)N2C(Cc3c([nH]c4ccccc34)[C@H]2c2ccc3c(c2)OCO3)C1=O (some centres undefined) | inactive | inactive | inactive | inactive | inactive | inactive | inactive | inactive | inactive | inactive | inactive | inactive |  | inactive | inactive | inactive | inactive | inactive |  | 
10 | NS(=O)(=O)c1cc(Cl)c(Cl)c(S(N)(=O)=O)c1 | inactive | inactive | inactive | inactive | inactive | inactive | inactive | inactive | inactive | inactive | inactive | inactive | inactive | inactive | inactive | inactive | inactive | inactive | inactive | inactive
11 | COc1ccnc(CS(=O)c2nc3ccc(OC(F)F)cc3[nH]2)c1OC (centres undefined) | inactive | inactive | inactive | inactive | inactive | inactive | inactive | inactive |  | inactive | inactive | inactive | inactive | inactive | inactive | inactive | inactive | inactive | inactive | inactive
12 | COc1c(C)c2c(c(O)c1CC=C(C)CCC(=O)OCCN1CCOCC1)C(=O)OC2 | 8.49 µM (active) | 7.08 µM (active) | 12 µM (active) | 10.7 µM (active) | 13.5 µM (active) | 10.7 µM (active) | 7.57 µM (active) | 10 µM (active) | 12 µM (active) | 10 µM (active) | inactive |  | 7.94 µM (active) |  | 8.49 µM (active) | 8.49 µM (active) | 11.2 µM (active) | 6.75 µM (active) | 13.5 µM (active) | 15.1 µM (active)
13 | C=C1c2cccc(O)c2C(O)=C2C(=O)[C@@]3(O)C(O)=C(C(N)=O)C(=O)[C@@H](N(C)C)[C@@H]3[C@@H](O)[C@H]12 | inactive |  | inactive | inactive | inactive | inactive | inactive | inactive | inactive | inactive | inactive |  |  | inactive | inactive |  | 1.78 µM (active) | inactive | inactive | inactive
14 | N#Cc1c(N(CC(=O)O)CC(=O)O)sc(C(=O)O)c1CC(=O)O | inactive | inactive | inactive | inactive | inactive | inactive | inactive | inactive | inactive | inactive | inactive | inactive | inactive | inactive | inactive | inactive | inactive | inactive | inactive | inactive
15 | O=C(O)c1nc(=O)[nH]c(=O)[nH]1 | inactive | inactive | inactive | inactive |  | inactive | inactive | inactive | inactive | inactive | inactive | inactive | inactive | inactive | inactive |  | inactive | inactive | inactive | inactive
16 | COc1cc2c(cc1OC)CC(=O)N(CCCN(C)C[C@H]1Cc3cc(OC)c(OC)cc31)CC2 | inactive | inactive | inactive | inactive | inactive | inactive | inactive | inactive |  | inactive | inactive | inactive |  | inactive | inactive | inactive | inactive | inactive |  | 
